High-throughput results as filed in PubChem BioAssay.
An excerpt weighted towards active compounds, which were near 2.2% of everything screened.
FAS-TE inh = inhibitors of human fatty acid synthase thioesterase domain. inhibition, % at 15 µM. actives 0.67% (n = 360,000). AID 602261. recombinant FAS-TE, OMFH fluorogenic substrate, fluorescence endpoint. P49327;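 active = compounds whose normalised, plate-corrected inhibition of enzyme fluorescence in the single-dose primary screen is 50% or more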;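 also: 0% = DMSO with enzyme and 100% = substrate without enzyme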
Cardio protect = myocardial damage modulation in H9c2 cells. actives 0.63% (n = 360,000). H9c2 cardiomyocytes, H2O2 injury protection, ATPLite, 2 h. protection from H2O2 cell death, % at 20 µM;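 active = compounds giving at least 50% protection of heart cells from peroxide-induced death in the single-dose screen, raw or plate-pattern-corrected value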;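 also: 0% = DMSO wells with peroxide and 100% = DMSO wells without peroxide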
PLCg1 inh = inhibitors of human phospholipase C gamma1; purified PLC-gamma1, fluorogenic substrate, fluorescence; AID 720700; inhibition, % at 12.2 µM; actives 0.84% (n = 370,000); P19174; in the data active = inhibition above about 9.5%
PLCb3 inh = blocks human PLC-beta3 enzyme activity | Q01970 | Purified PLC-beta3, fluorogenic substrate, fluorescence | inhibition, % at 12.2 µM | actives 0.18% (n = 370,000) | AID 720704; in the data active = inhibition above about 11%;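 also: 0% = median of compound wells on plate and 100% = full blocker control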
FAS-TE inh conf = confirmation of human fatty acid synthase thioesterase inhibitors; shares compounds with FAS-TE inh; recombinant FAS-TE, OMFH fluorogenic substrate, fluorescence; inhibition, % at 15 µM; actives 45% (n = 2,300); AID 624325;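 active = compounds inhibiting the enzyme by at least 50% at 15 µM in any one of the replicates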;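 also: 0% = enzyme with DMSO only and 100% = wells lacking enzyme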
* = called active by the depositor; i = inactive; x = not tested or not shown.

SMILES	FAS-TE inh	Cardio protect	PLCg1 inh	PLCb3 inh	FAS-TE inh conf
O=C(Cn1cc([N+](=O)[O-])cn1)N1CCN(c2ccccc2)CC1	12.6	0.1	2.2	-3.0	x
CCn1cc(C(=O)N2CCc3ccccc32)c(=O)c2cc(S(=O)(=O)N3CCOCC3)ccc21	-7.2	0.4	-2.2	1.4	x
CCn1c(Cl)c(C=O)s/c1=N\S(=O)(=O)c1ccccc1	75.6*	-12.3	-5.5	-15.8	32.8
COc1ccc(C(=O)CN(CCC(=O)O)S(=O)(=O)c2ccc([N+](=O)[O-])cc2)cc1	71.4*	-8.0	-2.1	-3.1	80.0*
Cc1ccc2nc3n(c(=O)c2c1)-c1cc2ccccc2cc1C(=O)NC3Cc1ccc(O)cc1 (stereo unspecified)	16.5	15.7	-5.2	-6.9	x
COc1cc2c(C)nc3onc(-c4ccccc4)c3c2cc1OC	69.9*	29.3	-15.0	-21.0	45.1*
Cc1ccc([N+](=O)[O-])cc1S(=O)(=O)NCC1COc2ccccc2O1 (stereo unspecified)	66.2*	-3.7	-1.7	-11.8	60.3*
O=C(NCc1ccccc1)Nc1ccccc1C(=O)N1CCCC1	x	x	3.4	-0.7	x
O=S(=O)(Nc1cccc(-c2ccc(N3CCCCCC3)nn2)c1)c1ccccc1Cl	50.1*	-4.0	-3.8	-16.1	10.7
O=C(COc1ccccc1)NC(=S)Nc1ccc(Br)cn1	-0.2	3.6	-0.2	-4.7	x
N#Cc1c(-c2ccccc2)cc(-c2ccc(O)cc2)nc1N	20.5	1.2	i	i	x
O=C1c2ccc(-c3ccc(Cl)c(C(F)(F)F)c3)cc2S(=O)(=O)c2cccc(C(=O)N3CCN(c4ccc(Cl)cn4)CC3)c21	66.6*	2.6	-37.6	-56.5	2.4
COc1ccc(CCNC(=O)COC(=O)c2ccccc2NCCO)cc1OC	-2.8	-7.9	i	i	x
CCCCCC[C@@H](CCCc1ccccc1OC)CN(CCCC)S(C)(=O)=O	x	x	3.1	4.4	x
C[C@]12C(=O)N(c3ccc(Cl)cc3)C(=O)N1[C@H]1c3ccccc3OC[C@@H]1[C@H]2c1ccccc1	92.9*	-0.5	x	x	12.1
CSc1ccc(COC(=O)c2cc([N+](=O)[O-])ccc2N2CCOCC2)cc1	65.8*	-8.8	5.0	-2.7	57.5*
Nc1[nH]c(C(=O)c2ccc(Br)cc2)c(-c2ccc3ccccc3c2)c1C(=O)NCCc1c[nH]c2ccccc12	x	x	-6.2	-10.5	x
CCc1ccc(NSc2ccccc2[N+](=O)[O-])cc1	51.2*	-14.0	-1.1	1.1	0.1
O=C(O)/C(=C/c1ccc(Cl)c([N+](=O)[O-])c1)c1ccc(S(=O)(=O)N2CCCCC2)s1	55.8*	9.5	-100.7	-134.0	52.9*
Fc1c(F)c(F)c(N/N=C/c2c[nH]c3ccccc23)c(F)c1F	50.7*	-26.6	-7.2	-6.5	58.0*
CCOC(=O)C1(Cc2ccccc2)CCN(Cc2ccccc2[N+](=O)[O-])CC1	x	x	-0.3	-4.6	x
CC(C)C[C@H](NC(=O)c1nc[nH]c1C(=O)N[C@@H](CCCCNC(=O)OC(C)(C)C)C(=O)OC(C)(C)C)C(=O)OCc1ccccc1	19.8	-6.7	-0.5	3.5	x
COCCCNC(=O)C[C@H]1C[C@H](C(=O)N2CCOCC2)[C@@]2(CCC3CCCC3)c3[nH]c4cc(-c5ccco5)ccc4c3CCN2C1=O	59.4*	2.1	-373.7	i	29.3*
CN(C)CCCNC(=O)C[C@H]1C[C@H](C(=O)N2CCOCC2)[C@@]2(CCC3CCCC3)c3[nH]c4cc(-c5ccco5)ccc4c3CCN2C1=O	69.7*	-6.8	-70.2	-112.6	78.4*
CC1(C)CN(CCc2ccccc2)C(=O)[C@H]1CC(=O)Nc1ccccc1	-3.9	-13.9	1.6	1.6	x
SMILES	FAS-TE inh	Cardio protect	PLCg1 inh	PLCb3 inh	FAS-TE inh conf
Cn1c(SCc2cccc(Cl)c2)nc(C(F)(F)F)cc1=O	63.4*	-11.2	2.7	4.7	61.6*
O=C(NC12CC3CC(CC(C3)C1)C2)c1cc([N+](=O)[O-])ccc1N1CCOCC1	51.2*	0.4	3.8	2.8	38.6*
CC(NC(=O)C12CC3CC(CC(C3)C1)C2)C(=O)N/N=C/C1=C(N2CCOCC2)C(=C\c2cccc([N+](=O)[O-])c2)/CC1 (stereo unspecified)	89.0*	7.8	-1.4	-1.6	12.1
FC(F)(F)c1cccc(N2CCN(C(=S)NC3CCCCC3)CC2)c1	50.9*	-17.3	1.6	5.8	28.0
CCCCOc1ccc(CSc2nnc(C)n2N)cc1[N+](=O)[O-]	-5.4	-4.2	-0.2	-1.8	x
CCOC(=O)N1CCN(C(=O)c2ccc(N(Cc3ccc(Cl)cc3)S(C)(=O)=O)cc2)CC1	0.3	3.0	1.1	-2.7	x
Cc1ccc(C2CC(c3cccs3)=NN2C(=O)CSc2nc(=O)n3cc(C)ccc3n2)cc1 (stereo unspecified)	50.7*	0.3	-18.7	-12.8	40.5
CC(=O)CC[C@@H]1CC[C@]2(CCCN(C(=O)C3CCCC3)C2)O1	x	x	-0.8	-1.8	x
Cc1cccc(-n2cnc3c(sc4nc(N5CCOCC5)c5c(c43)CCCC5)c2=O)c1	65.9*	-4.1	-8.7	-17.2	5.9
CC1CCCC(C)N1CCCNC(=O)CN1C(=O)COc2ccc(S(=O)(=O)N3CCOCC3)cc21 (stereo unspecified)	-4.6	9.5	1.2	-1.7	x
O=C(Cn1nc(-c2ccco2)ccc1=O)Nc1cc(C(F)(F)F)ccc1Cl	52.0*	-1.9	-166.1	-277.2	73.0*
COc1ccccc1CC(=O)NCCN1C(=O)C2C3C=CC(C3)C2C1=O (stereo unspecified)	x	x	1.0	-1.8	x
Cc1ccc(-c2cc(C(F)F)n3ncc(C(=O)Nc4c(C)nn(Cc5ccccc5Cl)c4C)c3n2)cc1	50.2*	5.4	-0.1	-0.9	8.0
C[C@H](NC(=O)c1nc[nH]c1C(=O)N[C@@H](CCCCNC(=O)OC(C)(C)C)C(=O)OC(C)(C)C)C(=O)OCc1ccccc1	87.3*	-0.2	2.9	4.0	74.3*
CC(C)C[C@H]1C(=O)N2CCC[C@H]2[C@]2(O)O[C@](NC(=O)[C@@H]3C=C4c5cccc6[nH]c(Br)c(c56)CC4N(C)C3)(C(C)C)C(=O)N12 (stereo partly specified)	75.6*	30.8	-73.4	-98.7	24.3
COC(=O)c1cc(C(=O)Nc2nnc(CC(C)(C)C)s2)cc([N+](=O)[O-])c1	52.5*	-3.5	0.6	-1.2	58.7*
CCN(Cc1ccccc1)C(=O)c1ccc2c(=O)n3c(nc2c1)CCC3	6.4	8.5	-6.0	-14.9	x
COC(=O)C1=C(C)N(C)C(=NCc2ccccc2C(F)(F)F)NC1c1cccc(F)c1 (stereo unspecified)	x	x	0.8	4.8	x
O=C(CSc1nc2ccccc2c(=O)n1-c1ccc(F)cc1F)Nc1ccc2c(c1)CCC2	53.9*	-1.4	-0.1	2.0	12.1
